# Reference: the supplement of paper PMC9942566
# ± gives the standard deviation of the averaged measurements.
# Tested on: Serratia marcescens K904 PosmB-luxCDABE reporter (pMQ747)
# Assay: PosmB-lux reporter fold induction (RLU/OD600 relative to no-compound control), highest over Biolog concentrations; higher = stronger reporter activation
# Conditions: ΔrcsB mutant CMS5177; 4 h
# Protocol: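 Serratia marcescens K904 (wild type) or its isogenic ΔrcsB mutant, carrying the Rcs-dependent PosmB-luxCDABE reporter plasmid pMQ747, was grown in LB at OD600 0.1 in Biolog Phenotype MicroArray plates PM11-20 for 4 h at 30-32°C. Each compound is present at 3-4 proprietary concentrations (not stated); per the Fig. S1 legend the value given is the highest fold over those wells. Three independent trials.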
row,SMILES,PosmB-lux reporter fold induction
1,"Cc1cc(O)cc(C)c1Cl [chloroxylenol] (Biolog plate: PM16, well positions: H5-8)",1.72 ± 0.43
2,"CCCCC(CC)CNC(=N)NC(=N)NCCCCCCNC(=N)NC(=N)NCC(CC)CCCC (stereo not given) [Alexidine] (Biolog plate: PM15, well positions: E1-4)",1.92 ± 0.13
3,"Cc1cc(N)c2ccccc2[n+]1CCCCCCCCCC[n+]1c(C)cc(N)c2ccccc21 [Dequalinium chloride] (Biolog plate: PM13, well positions: A5-8)",1.05 ± 0.21
4,"CC(=O)OCC1=C(C(=O)O)N2C(=O)[C@@H](NC(=O)Cc3cccs3)[C@H]2SC1 [Cephalothin] (Biolog plate: PM11, well positions: H1-4)",1.37 ± 0.15
5,"Nc1c2ccccc2nc2ccccc12 [9-Aminoacridine] (Biolog plate: PM14, well positions: B1-4)",1.19 ± 0.19
6,"CN[C@@H]1[C@H](O)[C@H](NC)[C@H]2O[C@@]3(O)C(=O)C[C@@H](C)O[C@H]3O[C@@H]2[C@H]1O [Spectinomycin] (Biolog plate: PM12, well positions: G1-4)",1.6 ± 0.68
7,"Nc1ccc(S(=O)(=O)Nc2ncccn2)cc1 [Sulfadiazine] (Biolog plate: PM12, well positions: E5-8)",1.84 ± 0.29
8,"CO[C@H]1C[C@H](O[C@H]2[C@H](C)[C@@H](O[C@@H]3O[C@H](C)C[C@H](N(C)C)[C@H]3O)[C@@H](C)C[C@@]3(CO3)C(=O)[C@H](C)[C@@H](O)[C@@H](C)[C@@H](C)OC(=O)[C@@H]2C)O[C@@H](C)[C@@H]1O [Oleandomycin] (Biolog plate: PM15, well positions: F5-8)",2.18 ± 0.57
9,"O=C(O)CN(CCN(CC(=O)O)CC(=O)O)CC(=O)O (Biolog plate: PM15, well positions: B5-8)",1.22 ± 0.17
10,"CCN1CCN(C(=O)N[C@@H](C(=O)N[C@@H]2C(=O)N3C(C(=O)O)=C(CSc4nnnn4C)CS[C@H]23)c2ccc(O)cc2)C(=O)C1=O [cefoperazone] (Biolog plate: PM17, well positions: G9-12)",1.44 ± 0.22
11,"OCC(O)CS (stereo not given) [thioglycerol] (Biolog plate: PM19, well positions: H5-8)",1.08 ± 0.56
12,"CN(C)[C@@H]1C(O)=C(C(N)=O)C(=O)[C@@]2(O)C(O)=C3C(=O)c4c(O)cccc4[C@@](C)(O)[C@H]3C[C@@H]12 [Tetracycline] (Biolog plate: PM12, well positions: A5-8)",1.12 ± 0.097
13,"Nc1ncn([C@@H]2O[C@H](CO)[C@@H](O)[C@H]2O)c(=O)n1 [5-azacytidine] (Biolog plate: PM16, well positions: E5-8)",2.23 ± 0.64
14,"Nc1ccc2cc3ccc(N)cc3nc2c1 [proflavine] (Biolog plate: PM20, well positions: D1-4)",1.91 ± 0.49
15,"CCn1cc(C(=O)O)c(=O)c2cc(F)c(N3CCNCC3)nc21 [Enoxacin] (Biolog plate: PM11, well positions: E5-8)",1.45 ± 0.3
16,"CO/N=C(\C(=O)N[C@@H]1C(=O)N2C(C(=O)O)=C(COC(C)=O)CS[C@H]12)c1csc(N)n1 [cefotaxime] (Biolog plate: PM16, well positions: A2-4)",1.11 ± 0.047
17,"CC1(C)S[C@@H]2[C@H](NC(=O)COc3ccccc3)C(=O)N2[C@H]1C(=O)O.CN(C)[C@@H]1C(O)=C(C(=O)NCN2CCN(CCO)CC2)C(=O)[C@@]2(O)C(O)=C3C(=O)c4c(O)cccc4[C@@](C)(O)[C@H]3C[C@@H]12 [Penimepicycline] (Biolog plate: PM12, well positions: B5-8)",1.27 ± 0.3
18,"Nc1ccc(S(=O)(=O)Nc2ccc(Cl)nn2)cc1 [sulfachloro-pyridazine] (Biolog plate: PM17, well positions: C5-8)",1.63 ± 0.15
19,"c1ccc(-c2nn(-c3ccccc3)[n+](-c3cccc4ccccc34)n2)cc1 [tetrazolium violet] (Biolog plate: PM20, well positions: B9-12)",0.262 ± 0.11
20,"CCOc1ccc2ccccc2c1C(=O)N[C@@H]1C(=O)N2[C@@H]1SC(C)(C)[C@@H]2C(=O)O [Nafcillin] (Biolog plate: PM11, well positions: D9-12)",1.05 ± 0.14

row,SMILES,PosmB-lux reporter fold induction
1,"CO[C@H]1/C=C/O[C@@]2(C)Oc3c(C)c(O)c4c(O)c(c(/C=N/N5CCN(C)CC5)c(O)c4c3C2=O)NC(=O)/C(C)=C\C=C\[C@H](C)[C@H](O)[C@@H](C)[C@@H](O)[C@@H](C)[C@H](OC(C)=O)[C@@H]1C [Rifampicin] (Biolog plate: PM12, well positions: H5-8)",17.2 ± 8.3
2,"CN(C)CCC=C1c2ccccc2CCc2ccccc21 [amitriptyline] (Biolog plate: PM20, well positions: A2-4)",1.16 ± 0.17
3,"CO[C@@]1(NC(=O)C(C(=O)O)c2ccc(O)cc2)C(=O)N2C(C(=O)O)=C(CSc3nnnn3C)CO[C@@H]21 (stereo not given in full) [Moxalactam] (Biolog plate: PM13, well positions: H5-8)",1.94 ± 0.81
4,"CSCCC(N)C(=O)NO (racemic) [DL-methionine hydroxamate] (Biolog plate: PM17, well positions: F5-8)",5.25 ± 1.3
5,"O=[N+]([O-])c1ccc(-[n+]2nc(-c3ccccc3)nn2-c2ccc(I)cc2)cc1 [iodonitro tetrazolium violet] (Biolog plate: PM19, well positions: D5-8)",0.242 ± 0.11
6,"[Na+].[O]=[V](=[O])[O-] [Sodium metavanadate] (Biolog plate: PM14, well positions: F9-12)",1.84 ± 1
7,"NC[C@@H]1O[C@H](O[C@H]2[C@@H](O)[C@H](O[C@@H]3[C@@H](O)[C@H](N)C[C@H](N)[C@H]3O[C@H]3O[C@H](CO)[C@@H](O)[C@H](O)[C@H]3N)O[C@@H]2CO)[C@H](N)[C@@H](O)[C@@H]1O [Paromomycin] (Biolog plate: PM12, well positions: C1-4)",1.42 ± 0.79
8,"N[C@H](CO)C(=O)O [D-serine] (Biolog plate: PM17, well positions: A2-4)",1.12 ± 0.081
9,"CC1COc2c(N3CCN(C)CC3)c(F)cc3c(=O)c(C(=O)O)cn1c23 (stereo not given) [Ofloxacin] (Biolog plate: PM11, well positions: H9-12)",1.96 ± 0.47
10,"CCn1cc(C(=O)O)c(=O)c2ccc(C)nc21 [Nalidixic Acid] (Biolog plate: PM11, well positions: E9-12)",8.63 ± 3.1
11,"Oc1c(Cl)cc(Cl)c(Cl)c1Cc1c(O)c(Cl)cc(Cl)c1Cl [hexa-chlorophene] (Biolog plate: PM20, well positions: E9-12)",0.997 ± 0.31
12,"NC[C@H]1O[C@H](O[C@H]2[C@H](O)[C@@H](O[C@H]3O[C@H](CO)[C@@H](O)[C@H](N)[C@H]3O)[C@H](N)C[C@@H]2N)[C@H](N)C[C@@H]1O [Tobramycin] (Biolog plate: PM12, well positions: F1-4)",1.52 ± 0.67
13,"CC1(C)S[C@@H]2[C@H](NC(=O)C(C(=O)O)c3ccccc3)C(=O)N2[C@H]1C(=O)O (stereo not given in full) [Carbenicillin] (Biolog plate: PM12, well positions: A9-12)",1.03 ± 0.29
14,"CO[C@H]1/C=C/O[C@@]2(C)Oc3c(C)c(O)c4c(O)c(cc(O)c4c3C2=O)NC(=O)/C(C)=C\C=C\[C@H](C)[C@H](O)[C@@H](C)[C@@H](O)[C@@H](C)[C@H](OC(C)=O)[C@@H]1C [rifamycin SV] (Biolog plate: PM16, well positions: E9-12)",35.4 ± 1.7
15,"CCCCCCCCCCCC[N+](C)(C)CCOc1ccccc1 [Domiphen bromide] (Biolog plate: PM15, well positions: D5-8)",2.39 ± 0.17
16,"Cc1cc(C)nc(NS(=O)(=O)c2ccc(N)cc2)n1 [Sulfamethazine] (Biolog plate: PM12, well positions: D5-8)",1.41 ± 0.34
17,"Nc1ccc(S(N)(=O)=O)cc1 [sulfanilamide] (Biolog plate: PM16, well positions: B5-8)",1.59 ± 0.33
18,"NC(CO)C(=O)NO (racemic) [D,L-Serine hydroxamate] (Biolog plate: PM12, well positions: C9-12)",1.74 ± 1.6
19,"Cc1onc(-c2ccccc2Cl)c1C(=O)N[C@@H]1C(=O)N2[C@@H]1SC(C)(C)[C@@H]2C(=O)O [Cloxacillin] (Biolog plate: PM11, well positions: B5-8)",1.06 ± 0.1
20,"CNC(C)C1CCC(N)C(OC2C(N)CC(N)C(OC3OCC(C)(O)C(NC)C3O)C2O)O1 (stereo not given) [Gentamicin] (Biolog plate: PM11, well positions: G5-8)",1.47 ± 0.41
